Laboratory results as given in PubChem BioAssay AID1347414 (National Center for Advancing Translational Sciences (NCATS), 2020).
Records with an inconclusive call do not appear. Activity calls are given as the source filed them. Calls follow the shape of the dose curve; as a rule, active = well fitted inhibition curve with a large enough effect; inconclusive = small, poorly fitted or top-dose-only effect; inactive = no such curve, though single readings can be large or run the other way.

Experiment: qHTS to identify inhibitors of the type 1 interferon - major histocompatibility complex class I in skeletal muscle: Secondary screen by immunofluorescence; also: nearly all actives have a fitted effect of over 70% in size;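 as to activity change, negative = inhibition: digitonin at 100 µM served as the cytotoxic control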
Details: C25cl48 myoblasts, IFN-b induced HLA-ABC immunofluorescence, 24 h, Viability; series mostly up to 49.8 µM; activity change, negative = inhibition: at the top concentration
Source text: Assay Submitter (PI): Travis B. Kinder Ph.D. & James Inglese Ph.D. Assay Development and Screening Technology Laboratory (ADST) National Center for Advancing Translational Sciences (NCATS), Rockville, MD National Institute of Health (NIH), Bethesda, Maryland Idiopathic inflammatory myopathies, collectively referred to as myositis, are a group of rare autoimmune diseases characterized by skeletal muscle inflammation, weakness, and usually accompanied by systemic pathologies of the skin, lungs, or vasculature. Current immunosuppressive therapies and glucocorticoids are often not curative and are accompanied by harsh side effects, especially in children with juvenile myositis. We initiated a drug repurposing and development program to identify more targeted, less toxic therapeutics to treat myositis. Although its cause is not known, muscle from a subset of patients have an abundance of the inflammatory type 1 interferon (IFN) and a down-stream product major histocompatibility complex class I (MHC class I), which are both thought to contribute to damage and weakness. We conducted quantitative high throughput screening (qHTS) on 6,576 compounds (4,679 unique) through a series of cell-based assays to identify those that inhibit the IFN-stimulated expression of MHC class I in muscle precursor cells (myoblasts). The compound identification and evaluation strategy utilized a primary screen with reporter-tagged MHC class I in genome-engineered myoblasts, ATP content counter screen for viability, HLA-ABC immunofluorescence secondary screen, and HLA-B RT-qPCR tertiary screen. To verify activity of compounds identified by qHTS in HLA-B HiBit reporter cells, compounds were assayed by high throughput HLA-ABC immunofluorescence. Briefly, 216 compounds identified from primary and counter screening as inhibitory with minimal cytotoxicity were dispensed into black/clear bottom […] using acoustic dispensing in an 11-point, 1:3 titration with a high final concentration of 50 uM. Normal immortalized human myoblasts C25cl48 were added to the plates with 4.0 ng/ml human IFN-beta for 24 hours, fixed, stained by immunofluorescence for HLA-ABC protein, nuclei, and cell body, and analyzed by laser scanning cytometry as described by Auld et al., 2006. References: Auld DS, Johnson RL, Zhang Y, Veith H, Jadhav A, Yasgar A, Simeonov A, Zheng W, Martinez ED, Westwick JK, Austin CP, Inglese J. 2006. Fluorescent protein-based cellular assays analyzed by laser-scanning microplate cytometry in 1536-well plate format. Methods Enzymol 414:566-89. doi:10.1016/S0076-6879(06)14029-X
PROTOCOL TABLE (as described by Inglese et al., 2007) SEQUENCE No. (e.g., 1, 2, 3, etc.); […] (e.g., Cells, Incubation, Reagent, etc.); VALUE; DESCRIPTION 0; Compounds; 25 nl; Follow-up compounds dispensed at 25 nl/well with Labcyte Echo 655 acoustic dispenser in triplicate Aurora ChemLib 1536K black/clear bottom, low base, TC 1536-well plates (00019324). Also dispensed 25 nl/well DMSO control, ruxolitinib IFN-b inhibitor control titration, and digitonin cytotoxic control 1a; Cells; 5 uL; Multidrop Combi (Thermo Scientific) to seed 125 cells/well into eight plates in 5 ul/well of iHSKM growth medium (GM) without dexamethasone into columns 1+2. Add metal lids with gas-exchange holes 1b; Cells; 5 uL; Multidrop Combi (Thermo Scientific) to seed 125 cells/well into eight plates in 5 ul/well of iHSKM GM without dexamethasone + 4 ng/ml IFN-b into columns 3 - 48. […]
% is scaled to controls: 0 for no effect and ±100 for the full control effect; potency is read from the fitted curve at half-maximal effect.

Row | Compound | activity change, negative = inhibition | Potency
1 | C=CCNC1=C2C[C@@H](C)C[C@H](OC)[C@H](O)[C@@H](C)/C=C(\C)[C@H](OC(N)=O)[C@@H](OC)/C=C\C=C(/C)C(=O)NC(=CC1=O)C2=O | 3.61% (inactive) | –
2 | COc1cc(Nc2ncc(F)c(Nc3ccc4c(n3)NC(=O)C(C)(C)O4)n2)cc(OC)c1OC | -3.83% (inactive) | –
3 | O=C(Nc1cn[nH]c1-c1nc2ccc(CN3CCOCC3)cc2[nH]1)NC1CC1 | -21.8% (inactive) | –
4 | CC[C@@]1(O)C(=O)OCc2c1cc1n(c2=O)Cc2cc3cc(O)ccc3nc2-1 | -2.03% (inactive) | –
5 | CS[C@H]1SC[C@@H]2C(=O)N(C)[C@H](C(C)C)C(=O)OC[C@H](NC(=O)c3cnc4ccccc4n3)C(=O)N[C@H](C)C(=O)N(C)[C@H]1C(=O)N(C)[C@H](C(C)C)C(=O)OC[C@H](NC(=O)c1cnc3ccccc3n1)C(=O)N[C@H](C)C(=O)N2C | -4.37% (inactive) | –
6 | Cc1ccc(C(N)=O)cc1Nc1nccc(-c2cn(C(C)C)c3cnccc23)n1 | 0.513% [at 99.5 µM] (inactive) | –
7 | CC(C)(C)c1nc2c3cc[nH]c(=O)c3c3cc(F)ccc3c2[nH]1 | -15.7% (inactive) | –
8 | CN1CCC(c2c(O)cc(O)c3c(=O)cc(-c4ccccc4Cl)oc23)C1CO (stereo not given) | -0.712% (inactive) | –
9 | Cc1cnc(Nc2ccc(N3CCN(C)CC3)cc2)nc1Nc1cccc(S(=O)(=O)NC(C)(C)C)c1 | – | 20.5 µM (active)
10 | C/C=C1\NC(=O)[C@H]2CSSCCC=C[C@H](CC(=O)N[C@H](C(C)C)C(=O)N2)OC(=O)[C@H](C(C)C)NC1=O | – | 8.14 µM (active)
11 | COc1c(C)cnc(Cn2cnc3c(Cl)nc(N)nc32)c1C | -3.79% (inactive) | –
12 | COc1cccc2nc(-c3cccs3)nc(NN3C(=O)C=C(C)C3=O)c12 | – | 16.2 µM (active)
13 | C[C@H](NC(=O)/C(C#N)=C/c1cccc(Br)n1)c1ccccc1 | – | 12.9 µM (active)
14 | CCN(CC)CCOc1ccc(Nc2ncc3cc(-c4c(Cl)cccc4Cl)c(=O)n(C)c3n2)cc1 | – | 9.13 µM (active)
15 | CC[C@@]1(O)C(=O)OCc2c1cc1n(c2=O)Cc2cc3c(CN(C)C)c(O)ccc3nc2-1 | -1.12% (inactive) | –
16 | NC(=O)Nc1sc(-c2ccc(F)cc2)cc1C(N)=O | -1.64% (inactive) | –
17 | O=C1NC(=O)[C@@H](c2c[nH]c3ccccc23)[C@H]1c1cn2c3c(cccc13)CCC2 | 9.87% (inactive) | –
18 | Cc1ccc(-c2ncn(-c3ccc(Nc4nccc(-c5cccc(N6CCOCC6)c5)n4)cc3)n2)cn1 | -0.586% (inactive) | –
19 | O=C(CCCCCCC(=O)Nc1ccccc1)NO | 4.55% (inactive) | –
20 | COC1CC(C(=O)c2ccc3c(N)ncc(-c4ccc(-c5cnn(C)c5)cc4)c3n2)C1 (stereo not given) | 0.546% (inactive) | –

Row | Compound | activity change, negative = inhibition | Potency
21 | CCc1cnn2c(NCc3ccc[n+]([O-])c3)cc(N3CCCC[C@H]3CCO)nc12 | 1.64% (inactive) | –
22 | CC(C)(C)c1ccc(S(=O)(=O)/C=C/C#N)cc1 | – | 3.24 µM (active)
23 | COc1cccc2c1C(=O)c1c(O)c3c(c(O)c1C2=O)C[C@@](O)(C(=O)CO)C[C@@H]3O[C@H]1C[C@H](N)[C@H](OC2CCCCO2)[C@H](C)O1 (stereo not given in full) | 4.58% (inactive) | –
24 | COc1ccc(F)c(F)c1C(=O)c1cnc(NC2CCN(S(C)(=O)=O)CC2)nc1N | 1.88% (inactive) | –
25 | CC(C)c1cc(C(=O)N2Cc3ccc(CN4CCN(C)CC4)cc3C2)c(O)cc1O | 18.5% (inactive) | –
26 | COc1ccc(CNc2nc(N(CCO)CCO)nc3c2ncn3C(C)C)cc1 | -27.7% (inactive) | –
27 | C=C1C(=O)O[C@@H]2[C@H]3O[C@]3(C)CC/C=C(\C)CC[C@@H]12 | – | 11.5 µM (active)
28 | C[C@H](Nc1ncnc2nc[nH]c12)c1cc2cccc(Cl)c2c(=O)n1-c1ccccc1 | -1.87% (inactive) | –
29 | C[C@]12CCC(=O)C=C1CC[C@H]1[C@@H]3CC[C@](O)(C(=O)CO)[C@@]3(C)C[C@H](O)[C@@]12F | 7.29% (inactive) | –
30 | O=C(/C=C/c1ccc2ccc(C(F)(F)F)cc2n1)c1ccncc1 | – | 3.64 µM (active)
31 | Cc1ncc(-c2ccnc(Nc3ccc(S(C)(=O)=O)cc3)n2)n1C(C)C | 0.722% (inactive) | –
32 | Cn1ncc2cc(-c3cnc(N)c(Cl)c3N3CCC4(CCNC4=O)CC3)ccc21 | -17.9% (inactive) | –
33 | CC(=O)OCC(=O)[C@@]1(O)CC[C@H]2[C@@H]3CCC4=CC(=O)C=C[C@]4(C)[C@H]3[C@@H](O)C[C@@]21C | 30% (inactive) | –
34 | CC(C)CC(=O)Nc1n[nH]c2c1CN(C(=O)C1CCN(C)CC1)C2(C)C | -4.69% (inactive) | –
35 | COc1cc2c(cc1-c1c(C)noc1C)ncc1[nH]c(=O)n([C@H](C)c3ccccn3)c12 | 10.5% (inactive) | –
36 | Cc1ccc2nc(NCCN)c3ncc(C)n3c2c1 | 9.24% (inactive) | –
37 | CC(/C=C/C(=O)NO)=C\[C@@H](C)C(=O)c1ccc(N(C)C)cc1 | -16.9% (inactive) | –
38 | CC1=C(CO)C(=O)O[C@@H]([C@@H](C)[C@H]2CC[C@H]3[C@@H]4C[C@H]5O[C@]56[C@@H](O)C=CC(=O)[C@]6(C)[C@H]4CC[C@]23C)C1 | – | 2.05 µM (active)
39 | COc1ccc(-c2ccc3ncc4c(c3c2)n(-c2ccc(N3CCNCC3)c(C(F)(F)F)c2)c(=O)n4C)cn1 | – | 1.02 µM (active)
40 | CC(C)c1cnn2c(NCc3ccccc3)cc(N[C@@H](CO)[C@H](O)CO)nc12 | 9.25% (inactive) | –
